# Screens (PubChem BioAssay)
# Rows were chosen to be rich in hits. Some 0.93% of all compounds tested hit in one or more screens of this group.
# AGP1 TOR yeast = modulators of TOR pathway AGP1-GFP in S. cerevisiae. S. cerevisiae AGP1-GFP multiplex flow cytometry, 3 h; GFP as percent of DMSO wells. GFP response vs DMSO, % at 10 µM. actives 0.02% (n = 320,000);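 active = GFP response relative to DMSO above a set limit, near screen average plus 3 SD, cut at about 150% in these data; inconclusive = fewer than 70 cells counted for the yeast strain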;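 also: median GFP channel fluorescence of the gated AGP1 strain per well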
# RPL19A-GFP yeast = alters RPL19A-GFP fluorescence in TOR pathway yeast screen. percent response vs DMSO, % at 10 µM. actives 0.3% (n = 330,000). S. cerevisiae RPL19A-GFP strain, flow cytometry, 3 h; active compounds read low;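 active = percent response vs DMSO below 50%; inconclusive = fewer than 70 events counted for the yeast strain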;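 also: median channel GFP fluorescence of the barcoded RPL19A-GFP strain; ratio of sample median GFP to plate DMSO average so 100% = DMSO; lower means less RPL19A-GFP as with rapamycin TOR inhibition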
# CIT2-GFP yeast = yeast TOR pathway CIT2-GFP modulation | actives 0.065% (n = 320,000) | S. cerevisiae CIT2-GFP strain, flow cytometry, 3 h; 100 means same as DMSO wells | GFP response vs DMSO, % at 10 µM;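 active = GFP response relative to DMSO above a set limit, near the screen mean plus 3 SD, cut at about 150% in these data; inconclusive = Fewer than 70 cells measured for a yeast strain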;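 also: ratio of well median GFP fluorescence to mean of DMSO wells on the plate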
# MEP2-GFP yeast = yeast TOR pathway MEP2-GFP modulation; S. cerevisiae MEP2-GFP strain, flow cytometry GFP, 3 h; 100% = DMSO control level; GFP response vs DMSO, % at 10 µM; actives 0.51% (n = 330,000); AID 2016;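 active = GFP response versus DMSO above a set limit, roughly screen mean plus 3 SD, cut at about 180% in these data; inconclusive = fewer than 70 cells counted for a yeast strain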;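 also: median GFP fluorescence of the barcode-gated MEP2-GFP cells per well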
# LAP4 TOR yeast = alters LAP4-GFP fluorescence in TOR pathway yeast screen; actives 0.34% (n = 320,000); GFP response vs DMSO, % at 10 µM; S. cerevisiae LAP4-GFP multiplex, flow cytometry GFP, 3 h; median GFP as percent of DMSO wells;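 active = GFP response vs DMSO above a set limit, about the screen mean plus 3 SD, cut at about 150% in these data; inconclusive = under 70 cell events counted for the yeast strain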
# Numbers without * were called inactive; ? = inconclusive; nt = no result shown; [ ] = another dose, or the depositor's remark.
SMILES,AGP1 TOR yeast,RPL19A-GFP yeast,CIT2-GFP yeast,MEP2-GFP yeast,LAP4 TOR yeast
Cc1nn(C)c(C)c1CN(C(=O)C1CCC(=O)N(C2CCCCCC2)C1)C(C)C (stereo not given),94,99,98,92,86
COc1ccc(/C=C/C(=O)c2cc(Br)ccc2O)cc1OC,88,93,107,112,128
N=c1c(C(=O)NCc2ccco2)cc2c(=O)n3ccccc3nc2n1CC1CCCO1 (stereo not given),?,27*[may fluoresce violet],?,266*[may fluoresce violet],84
O=[N+]([O-])c1cc2oc3c(c2c(C=NCc2ccccc2)c1O)CCCC3,?,57,?,258*[may fluoresce violet],134
CCOC(=O)Nc1c2ccccc2nc2ccccc12,13,75,?,207*[may fluoresce violet],89
CCC(C)NC(=O)Cn1cnc2sc(C)c(S(=O)(=O)N3CCCCC3)c2c1=O (stereo not given),102,98,101,86,96
O=C1CCN(S(=O)(=O)c2cccs2)c2ccc(C(F)(F)F)cc2N1,98,97,95,97,102
COc1cccc(/C=C2/SC(=S)N(CCCC(=O)Nc3ccc(O)cc3)C2=O)c1,99,103,103,96,101
COc1cc2nc(/C=C/c3cc(OC)c(OC)c(OC)c3)sc2cc1SC,?,18*[may fluoresce violet],?,228*[may fluoresce violet],92
N=c1c(C(=O)NC2CCCCC2)cc2c(=O)n3ccccc3nc2n1Cc1ccco1,?,56,?,243*[may fluoresce violet],79
CCOc1ccc(OCc2ccc(C(=O)N/N=C(\C)c3ccccn3)cc2)cc1,93,91,105,110,138
CCc1cccc(NC(=O)COc2ccccc2)c1,?,21*[may fluoresce violet],?,252*[may fluoresce violet],95
N#Cc1cc2c(=O)n3ccccc3nc2n(Cc2cccnc2)c1=O,19,41*[may fluoresce violet],?,188*[may fluoresce violet],81
COc1ccc2c(c1)C(=O)N(c1ccccc1OC)C(=O)C2(C)C,99,94,91,102,115
Cc1cccn2c(=O)c3cc(C(=O)NCCc4ccccc4)c(=N)n(CC4CCCO4)c3nc12 (stereo not given),93,104,90,101,91
Cc1ccc(C)c(NC(=O)c2cc(-c3cc(C)c(C)cc3O)n[nH]2)c1,101,100,100,95,97
CC(=O)N/N=C/c1cc(C(C)C)cc(/C=N/NC(C)=O)c1O,49,113,?,195*[may fluoresce violet],181*[may fluoresce violet]
COc1ccc(-c2nnc(SCC(=O)Nc3ccc(C(=O)O)cc3)n2-c2ccc(Cl)cc2)cc1,30,39*[may fluoresce violet],?,643*[may fluoresce violet],92
O/N=C/c1ccc(-c2ccccc2OC(F)(F)F)o1,?,31*[may fluoresce violet],?,457*[may fluoresce violet],71
O=C(Cc1ccc(-c2ccccc2)cc1)Nc1ccccc1,19,56,?,326*[may fluoresce violet],95
COc1ccc(-c2cc(C(=O)N3CCN(C(c4ccccc4)c4ccccc4)CC3)no2)cc1,?,41*[may fluoresce violet],?,201*[may fluoresce violet],85
CC(=O)N/C(N)=N/c1nc2cc(C)ccc2o1,?,19*[may fluoresce violet],?,?,70
Cn1c(=O)c2ccccc2n(Cc2cccc(F)c2)c1=O,95,98,91,179*,100
CC(=O)N/C(N)=N/c1nc2cc([N+](=O)[O-])ccc2o1,104,97,105,98,115
COc1ccc([C@H]2CC(=O)C=C(c3ccc4ncccc4c3)C2)cc1,71,95,84,91,123
SMILES,AGP1 TOR yeast,RPL19A-GFP yeast,CIT2-GFP yeast,MEP2-GFP yeast,LAP4 TOR yeast
COc1cc2[nH]c3c(Cl)ncnc3c2cc1OC,105,110,107,128,109
O=C(Nc1cccc(F)c1)c1ccc(-c2ccccc2Cl)o1,96,108,93,102,115
O=C1C2C3C=CC(C4CC34)C2C(=O)N1/N=C/c1ccc([N+](=O)[O-])o1 (stereo not given),89,94,80,99,158*
COCCNc1nc(C)cc(-c2cc(C(=O)NC3CCCC3)on2)n1,82,88,88,82,134
Oc1c(Br)cc(Br)cc1C=Nc1cccc2ncccc12,70,81,65,92,191*
CCN(CC(F)(F)C(F)F)S(=O)(=O)c1ccc(NC(=O)OC)cc1,?,14*[may fluoresce violet],?,?,?
CCCC1(c2ccccc2)NC(=O)NC1=O (stereo not given),99,98,100,102,106
COc1ccc(OC)c(S(=O)(=O)N2CCC(C(=O)NC3CCCC3)CC2)c1,?,?,?,219*[may fluoresce red and violet],96
CCc1c(C#N)c(SCCC(=O)Nc2cccc(OC)c2)nc2c1C(=O)CC(C)(C)C2,100,95,?,221*[may fluoresce violet],92
COCCNC(=O)c1c(N)n(CCCn2ccnc2)c2nc3ccccc3nc12,?,44*[may fluoresce violet],?,224*[may fluoresce violet],79
CCOc1ccccc1NC(=S)N1CCC(NC(=O)c2ccco2)CC1,105,100,95,91,100
CCOC(=O)C1(Cc2ccc(OC)cc2)CCN(C(=O)CCc2cccnc2)CC1,101,101,99,101,94
Nc1nonc1-c1noc(-c2ccccc2Br)n1,26,45*[may fluoresce violet],?,261*[may fluoresce violet],108
CCOC(=O)CC(c1ccc([N+](=O)[O-])cc1)n1c(C)ccc1C (stereo not given),99,101,99,99,100
O=C1c2ccccc2C(=O)C1c1ccccn1,114,92,88,107,106
Cc1noc(C)c1C(=O)Nc1nnc(-c2ccccc2)s1,21,55,?,231*[may fluoresce violet],104
Nc1nc(NCCCN2CCOCC2)nc(Nc2ccccc2F)c1[N+](=O)[O-],109,99,106,101,133
CCOc1ccc(/C=N/NC(=O)c2nnn(-c3nonc3N)c2-c2ccc(OCC)cc2)cc1,104,106,117,107,92
O=C(CCC(F)(F)F)N1CCC(CO)(CCc2ccccc2)CC1,152*,102,99,103,89
NC(=O)c1nsc(C(=O)N(CC(=O)NCc2ccccc2)c2ccc(F)cc2)c1N,72,64,?,309*[may fluoresce violet],87
Cc1c(C(=O)O)sc2nc(/C=C/c3cccc(O)c3)[nH]c(=O)c12,98,103,104,94,96
